# Test results published in PubChem BioAssay (Tox21).
# Unmarked numbers belong to inactive results. Inconclusive results are not listed. Entries that show only a call come without a potency. Activity calls are given as the source filed them. Unless noted, calls follow the shape of the dose curve; as a rule, active = well fitted curve in the direction sought with a large enough effect in the repeat runs; inconclusive = weak or mixed curves; inactive = no such curve, though single readings can be large; an effect the other way counts as inactive or inconclusive.
# How the values were obtained:
# [1] = qHTS assay for small molecule agonists of the p53 signaling pathway (AID 651631; calls by dose curve; also: nearly all actives have a fitted effect of over 15% in size)
# In short: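 HCT-116 p53RE-bla reporter line, 16 h compound treatment at 37 °C, then fluorescence after 2 h with B/G FRET substrate.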
# [2] = qHTS assay for small molecules that induce genotoxicity in human embryonic kidney cells expressing luciferase-tagged ATAD5 (AID 651632); also: nearly all actives have a fitted effect of over 15% in size
# In short: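 HEK293T cells carrying luciferase-tagged ATAD5 were given compound or DMSO vehicle and incubated 16 hr at 37C, 5% CO2. Luciferase activity was read after 30 min at room temperature with Amplite; a rise signals genotoxic stress.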
# [3] = qHTS assay for small molecule agonists of the p53 signaling pathway - cell viability (AID 651633; calls by dose curve;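 also: p53RE-bla HCT reporter cells with a stable beta-lactamase p53 reporter; series mostly up to about 83 µM; nearly all actives have a fitted effect of over 30% in size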)
# In short: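 Viability counter-read: CellTiter-Glo luminescence (30 min, room temperature) in the same p53RE-bla plates. These plates had been exposed to compounds for 16 h at 37 C.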
# [4] = qHTS assay for small molecules that induce genotoxicity in human embryonic kidney cells expressing luciferase-tagged ATAD5 - cell viability (AID 651634; calls by dose curve; also: nearly all actives have a fitted effect of over 25% in size)
# In short: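 HEK293T cells carrying luciferase-tagged ATAD5, 2,000 cells/well, exposed to compound for 15.5 hr at 37C. Viability read as live-cell protease activity by CellTiter-Fluor fluorescence after 30 min at 37C.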
# [5] = qHTS assay for small molecule disruptors of the mitochondrial membrane potential (AID 720635); also: potency is read from the fitted curve at half-maximal effect
# In short: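 Mitochondrial membrane potential tracked with Mito-MPS dye, red aggregates (ex 540/em 590 nm) against green monomers (ex 490/em 535 nm). Compound treatment 1 hr at 37C, dye 30 min in HepG2.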
# [6] = qHTS assay to test for compound auto fluorescence at 590 nm (red) in HepG2 cells (AID 720674)
# In short: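 1 hr compound incubation on HepG2 cells, 37 C, 5% CO2; plate read ex 540 nm / em 590 nm; intensities reported as Rose Bengal sodium equivalents.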
# [7] = qHTS assay to test for compound auto fluorescence at 535 nm (green) in HepG2 cells (AID 720675)
# [8] = qHTS assay to test for compound auto fluorescence at 460 nm (blue) in HEK293 cells (AID 720678)
# In short: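 Blue read-out at excitation 405 nm and emission 460 nm follows overnight compound exposure of HEK293 cells at 37C in 5% CO2. Activity is given as auto fluorescence equivalency to triamterene.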
# [9] = qHTS assay to test for compound auto fluorescence at 590 nm (red) in HEK293 cells (AID 720679)
# In short: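 Red channel, Ex/Em 540/590nm; signal expressed as equivalency to Rose Bengal sodium. HEK293, 2,000 cells/well, 10% dialyzed FBS; 23 nL compound pinned after 4-5 hr attachment; overnight 37C/5% CO2 before reading.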
# [10] = qHTS assay for small molecule disruptors of the mitochondrial membrane potential - cell viability (AID 720634; calls by dose curve;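 also: human HepG2 liver cancer cells; series mostly up to about 83 µM; nearly all actives have a fitted effect of over 20% in size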)
# In short: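 HepG2 cells, 2,000 per well, attached overnight, then treated 1 hr at 37 C, 5% CO2. Viability read as ATP by CellTiter-Glo luminescence after 30 min at room temperature. Read in the same wells as the m-MPI membrane-potential dye assay.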
structure (smiles),measurement,setting,value
CN(C)CCc1c[nH]c2ccc(CS(=O)(=O)N3CCCC3)cc12,Potency,[1],inactive
same,Potency,[2],inactive
same,outcome,[3],inactive
same,outcome,[4],inactive
same,Potency,[5],inactive
same,outcome,[6],inactive
same,outcome,[7],inactive
same,outcome,[8],inactive
same,outcome,[9],inactive
C/C=C(\C)C=O,Potency,[1],inactive
same,Potency,[2],inactive
same,outcome,[3],inactive
same,outcome,[4],inactive
same,outcome,[6],inactive
same,outcome,[7],inactive
same,outcome,[8],inactive
same,outcome,[9],inactive
CC1(C)CC(N)CC(C)(C)N1,Potency,[1],inactive
same,Potency,[2],inactive
same,outcome,[3],inactive
same,outcome,[4],inactive
same,outcome,[6],inactive
same,outcome,[7],inactive
same,outcome,[8],inactive
same,outcome,[9],inactive
CCCCCCCCCCCCCCCCN(C)C,activation,[1],-4.5% [at 8.3 µM]
same,activation,[2],2.36% [at 8.08 µM]
same,"activity change, negative = cytotoxicity",[3],8.53% [at 8.08 µM]
same,"activity, negative = cytotoxicity",[4],-13.5% [at 8.08 µM]
same,"fluorescence, relative to Rose Bengal",[6],0.017% [at 3.72 µM]
same,"fluorescence, % of fluorescein control",[7],-0.0084% [at 3.72 µM]
same,"fluorescence, % of triamterene",[8],-0.0322% [at 3.72 µM]
same,"fluorescence, % of fluorescent control",[9],-0.181% [at 3.72 µM]
C=C(C)C(=O)OCCOC1CC2CC1C1C=CCC21 (centres undefined),Potency,[1],inactive
same,Potency,[2],inactive
same,outcome,[3],inactive
same,outcome,[4],inactive
same,outcome,[10],inactive
same,outcome,[6],inactive
same,outcome,[7],inactive
same,outcome,[8],inactive
same,outcome,[9],inactive
C=COCCCCO,Potency,[1],inactive
same,Potency,[2],inactive
same,outcome,[3],inactive
same,outcome,[4],inactive
same,Potency,[5],inactive
same,outcome,[6],inactive
same,outcome,[7],inactive
same,outcome,[8],inactive
same,outcome,[9],inactive
Cc1cc(N)no1,Potency,[1],inactive
same,Potency,[2],inactive
same,outcome,[3],inactive
same,outcome,[4],inactive
same,outcome,[10],inactive
same,outcome,[7],inactive
same,outcome,[8],inactive
same,outcome,[9],inactive
CC(C)=CCC/C(C)=C\C#N,Potency,[1],inactive
same,Potency,[2],inactive
same,outcome,[3],inactive
same,outcome,[4],inactive
same,outcome,[10],inactive
same,outcome,[7],inactive
same,outcome,[8],inactive
same,outcome,[9],inactive
C=C(C)C(=O)OCCCC,Potency,[1],inactive
same,Potency,[2],inactive
same,outcome,[3],inactive
same,outcome,[4],inactive
same,outcome,[10],inactive
same,outcome,[6],inactive
same,outcome,[7],inactive
same,outcome,[8],inactive
same,outcome,[9],inactive
CN(C)c1cc(NC(=O)CNC(C)(C)C)c(O)c2c1C[C@H]1C[C@H]3[C@H](N(C)C)C(=O)C(C(N)=O)=C(O)[C@@]3(O)C(=O)C1=C2O,Potency,[1],inactive
same,Potency,[2],inactive
same,outcome,[3],inactive
same,outcome,[4],inactive
same,outcome,[6],inactive
same,outcome,[7],inactive
same,outcome,[8],inactive
same,outcome,[9],inactive
CC/C=C\CCOC(=O)c1ccccc1,Potency,[1],inactive
same,Potency,[2],inactive
same,outcome,[3],inactive
same,outcome,[4],inactive
same,Potency,[5],inactive
same,outcome,[6],inactive
same,outcome,[7],inactive
same,outcome,[8],inactive
same,outcome,[9],inactive
Cc1nnc(C(=O)NC(C)(C)c2nc(C(=O)NCc3ccc(F)cc3)c(O)c(=O)n2C)o1,Potency,[1],inactive
same,Potency,[2],inactive
same,outcome,[3],inactive
same,outcome,[4],inactive
same,Potency,[5],inactive
same,outcome,[7],inactive
same,outcome,[8],inactive
same,outcome,[9],inactive
CC(C)(C)NCC(O)COc1cccc2c1CCC(=O)N2 (centres undefined),Potency,[1],inactive
same,Potency,[2],inactive
same,outcome,[3],inactive
same,outcome,[4],inactive
same,outcome,[10],inactive
same,"fluorescence, relative to Rose Bengal",[6],-0.0368% [at 18.6 µM]
same,"fluorescence, % of fluorescein control",[7],-0.225% [at 18.6 µM]
same,"fluorescence, % of triamterene",[8],0.0079% [at 18.6 µM]
same,"fluorescence, % of fluorescent control",[9],0.0747% [at 18.6 µM]
CNCCc1ccccn1,Potency,[1],inactive
same,Potency,[2],inactive
same,outcome,[3],inactive
same,outcome,[4],inactive
same,outcome,[10],inactive
same,"fluorescence, relative to Rose Bengal",[6],0.136% [at 18.6 µM]
same,"fluorescence, % of fluorescein control",[7],-0.0784% [at 18.6 µM]
same,"fluorescence, % of triamterene",[8],0.106% [at 18.6 µM]
same,"fluorescence, % of fluorescent control",[9],0.589% [at 18.6 µM]
O=C(c1ccccc1)c1cccc(O)c1,Potency,[1],inactive
same,Potency,[2],inactive
same,outcome,[3],inactive
same,outcome,[4],inactive
same,Potency,[5],27.7 µM (active)
same,outcome,[7],inactive
same,outcome,[8],inactive
same,outcome,[9],inactive
CCCCS,Potency,[1],inactive
same,Potency,[2],inactive
same,outcome,[3],inactive
same,outcome,[4],inactive
same,Potency,[5],inactive
same,outcome,[7],inactive
same,outcome,[8],inactive
same,outcome,[9],inactive
Cc1ccc(O)c([N+](=O)[O-])c1,Potency,[1],inactive
same,Potency,[2],inactive
same,outcome,[3],inactive
same,outcome,[10],inactive
same,Potency,[5],inactive
same,outcome,[6],inactive
same,outcome,[7],inactive
same,outcome,[8],inactive
same,outcome,[9],inactive
CCN(CC)CC,Potency,[1],inactive
same,Potency,[2],inactive
same,outcome,[3],inactive
same,outcome,[4],inactive
same,outcome,[10],inactive
same,outcome,[6],inactive
same,outcome,[7],inactive
same,outcome,[8],inactive
same,outcome,[9],inactive
CCN1CCN(C(=O)N[C@@H](C(=O)N[C@@H]2C(=O)N3C(C(=O)O)=C(CSc4nnnn4C)CS[C@H]23)c2ccc(O)cc2)C(=O)C1=O,Potency,[1],inactive
same,Potency,[2],inactive
same,outcome,[3],inactive
same,outcome,[4],inactive
same,outcome,[10],inactive
same,outcome,[6],inactive
same,outcome,[7],inactive
same,outcome,[8],inactive
same,outcome,[9],inactive
Cc1ccc(N)nc1,Potency,[1],inactive
same,Potency,[2],inactive
same,outcome,[3],inactive
same,outcome,[4],inactive
same,Potency,[5],inactive
same,outcome,[7],inactive
same,outcome,[8],inactive
same,outcome,[9],inactive
CCCC(=O)CC,Potency,[1],inactive
same,Potency,[2],inactive
same,outcome,[4],inactive
same,outcome,[10],inactive
same,Potency,[5],inactive
same,outcome,[6],inactive
same,outcome,[7],inactive
same,outcome,[8],inactive
same,outcome,[9],inactive
CCCOc1ccc(C(=O)OCCN(CC)CC)cc1N,Potency,[1],inactive
same,Potency,[2],inactive
same,outcome,[4],inactive
same,outcome,[10],inactive
same,Potency,[5],inactive
same,outcome,[7],inactive
same,outcome,[8],inactive
same,outcome,[9],inactive
CCCCCCCCCCCC(C)=O,Potency,[1],inactive
same,Potency,[2],inactive
same,outcome,[4],inactive
same,outcome,[10],inactive
same,Potency,[5],inactive
same,outcome,[6],inactive
same,outcome,[7],inactive
same,outcome,[8],inactive
same,outcome,[9],inactive
O=C(O)CCCCCCCCCC(=O)O,Potency,[1],inactive
same,Potency,[2],inactive
same,outcome,[3],inactive
same,outcome,[10],inactive
same,outcome,[6],inactive
same,outcome,[7],inactive
same,outcome,[8],inactive
same,outcome,[9],inactive
CCCCCCCCC1CO1 (centres undefined),Potency,[1],inactive
same,Potency,[2],inactive
same,outcome,[3],inactive
same,outcome,[10],inactive
same,Potency,[5],inactive
same,outcome,[7],inactive
same,outcome,[8],inactive
same,outcome,[9],inactive
CC[N+](C)(CC)CC,Potency,[1],inactive
same,Potency,[2],inactive
same,outcome,[3],inactive
same,outcome,[10],inactive
same,outcome,[6],inactive
same,outcome,[7],inactive
same,outcome,[8],inactive
same,outcome,[9],inactive
NC[C@H]1O[C@H](O[C@H]2[C@H](O)[C@@H](O[C@H]3O[C@H](CO)[C@@H](O)[C@H](N)[C@H]3O)[C@H](N)C[C@@H]2N)[C@H](N)[C@@H](O)[C@@H]1O,Potency,[1],inactive
same,Potency,[2],inactive
same,outcome,[4],inactive
same,outcome,[10],inactive
same,Potency,[5],inactive
same,outcome,[6],inactive
same,outcome,[7],inactive
same,outcome,[8],inactive
same,outcome,[9],inactive
